Reference: PubChem BioAssay (EPA / NIEHS)
Calls of active or inactive are those of the source. Rule for the calls: active = hit-call score of the fitted dose curve at least 0.9, where 1 is the maximum; inactive = score below 0.9.

Experiments:
Details in all cases: mRNA level, 48 h; actives raise or lower the signal
[1] = read-out: Peroxisomal acyl-coenzyme A oxidase 1 (ACOX1) gene, ACOX1 (gene 51); assay: LTEA_HepaRG_ACOX1: Life Technologies and Expression Analysis (LTEA) Assay for Peroxisomal acyl-coenzyme A oxidase 1 (ACOX1) gene using HepaRG (AID 2283467)
Summary of the method: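 HepaRG cells, plated 48 h then switched to serum-free induction medium, were exposed in duplicate for 48 h to 8-point half-log concentrations up to 100 uM in 0.5% DMSO. ACOX1 mRNA was measured by qRT-PCR, normalized to ACTB/GAPDH/POLR2A, and fitted bidirectionally versus DMSO.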

[2] = read-out: Bcl-2 (BAD) gene, BAD (gene 572); assay: LTEA_HepaRG_BAD: Life Technologies and Expression Analysis (LTEA) Assay for Bcl-2 (BAD) gene using HepaRG (AID 2283469)
Summary of the method: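 Differentiated HepaRG cells were exposed in duplicate in 0.5% DMSO for 48 h to eight-point half-log concentrations up to 100 uM. BAD mRNA was measured by Fluidigm TaqMan qRT-PCR, normalized to ACTB, GAPDH and POLR2A, and fitted bidirectionally against DMSO.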

[3] = read-out: Bcl-2 (BAX) gene, BAX (gene 581); assay: LTEA_HepaRG_BAX: Life Technologies and Expression Analysis (LTEA) Assay for Bcl-2 (BAX) gene using HepaRG (AID 2283470)
Summary of the method: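 Differentiated HepaRG cells exposed 48 h in serum-free induction medium, eight half-log concentrations from 100 uM, in duplicate, 0.5% DMSO vehicle. BAX mRNA by TaqMan qRT-PCR, normalised to ACTB, GAPDH and POLR2A.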

[4] = read-out: adenosine kinase (ADK) gene, ADK (gene 132); assay: LTEA_HepaRG_ADK: Life Technologies and Expression Analysis (LTEA) Assay for adenosine kinase (ADK) gene using HepaRG (AID 2283471)
Summary of the method: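 Following 48 h exposure of HepaRG cells in 0.5% DMSO (top concentration 100 uM, duplicate wells), ADK mRNA induction or suppression was measured by qRT-PCR, normalised to ACTB/GAPDH/POLR2A, and fitted bidirectionally relative to vehicle.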

[5] = read-out: Alpha-fetoprotein (AFP) gene, AFP (gene 174); assay: LTEA_HepaRG_AFP: Life Technologies and Expression Analysis (LTEA) Assay for Alpha-fetoprotein (AFP) gene using HepaRG (AID 2283472)
Summary of the method: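 Differentiated human HepaRG cells exposed 48 h in serum-free induction medium, 8-point half-log series from 100 uM in 0.5% DMSO, duplicate. AFP mRNA by qRT-PCR, normalized to ACTB, GAPDH, POLR2A; bidirectional fit vs DMSO.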

BCL2L11 (gene 10018) = assay: LTEA_HepaRG_BCL2L11: Life Technologies and Expression Analysis (LTEA) Assay for Bcl-2 (BCL2L11) gene using HepaRG (AID 2283473)
Summary of the method: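 Human hepatic HepaRG cultures are treated 48 h with test chemicals (maximum 100 uM, 0.5% DMSO vehicle). Expression of BCL2L11 is measured by qRT-PCR against ACTB, GAPDH and POLR2A, with activity in either direction scored relative to vehicle.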

[6] = read-out: Apolipoprotein A-V (APOA5) gene, APOA5 (gene 116519); assay: LTEA_HepaRG_APOA5: Life Technologies and Expression Analysis (LTEA) Assay for Apolipoprotein A-V (APOA5) gene using HepaRG (AID 2283474)
Summary of the method: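 Concentration-response of APOA5 expression in HepaRG: eight half-log doses to 100 uM, 48 h, qRT-PCR normalized to ACTB/GAPDH/POLR2A, bidirectional fitting with 0.5% DMSO as baseline.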

[7] = read-out: Apoptosis regulator Bcl-2 (Homo sapiens) (UniProt P10415); assay: LTEA_HepaRG_BCL2: Life Technologies and Expression Analysis (LTEA) Assay for Bcl-2 gene using HepaRG (AID 2283475)
Summary of the method: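 Differentiated human HepaRG cells in serum-free induction medium exposed 48 h, in duplicate, to 8-point half-log series from 100 uM in 0.5% DMSO. BCL2 mRNA by qRT-PCR (TaqMan/Fluidigm), normalized to ACTB, GAPDH, POLR2A; bidirectional fit against DMSO.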

Caspase-3 (Homo sapiens) = Caspase-3 (Homo sapiens) (UniProt P42574); assay: LTEA_HepaRG_CASP3: Life Technologies and Expression Analysis (LTEA) Assay for cysteine-aspartic acid protease (CASP3) using HepaRG (AID 2283477)
Summary of the method: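 Transcript-level assay: CASP3 mRNA in human HepaRG after 48 h treatment, eight half-log concentrations from 100 uM in 0.5% DMSO, quantified by qRT-PCR.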

[8] = read-out: Cytochrome P450 (CYP1A2), CYP1A2 (gene 1544); assay: LTEA_HepaRG_CYP1A2: Life Technologies and Expression Analysis (LTEA) Assay for Cytochrome P450 (CYP1A2) using HepaRG (AID 2283479)
Summary of the method: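 In duplicate wells, HepaRG cultures maintained in 0.5% DMSO were treated 48 h across an 8-point, half-log series topping at 100 uM; phenobarbital (1 mM) served as induction control. Expression was read by qRT-PCR.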

[9] = read-out: cysteine-aspartic acid protease (CASP8), CASP8 (gene 841); assay: LTEA_HepaRG_CASP8: Life Technologies and Expression Analysis (LTEA) Assay for cysteine-aspartic acid protease (CASP8) using HepaRG (AID 2283480)
Summary of the method: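 Differentiated HepaRG cells in serum-free induction medium, 48 h exposure, eight-point half-log series from 100 uM in 0.5% DMSO, duplicates. CASP8 mRNA by qRT-PCR, normalized to ACTB, GAPDH, POLR2A; bidirectional fit versus DMSO.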

[10] = read-out: Cytochrome P450 2C19 (Homo sapiens) (UniProt P33261); assay: LTEA_HepaRG_CYP2C19: Life Technologies and Expression Analysis (LTEA) Assay for CYP2C19 using HepaRG (AID 2283482)
Summary of the method: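 Endpoint: CYP2C19 mRNA change, bidirectional fit vs 0.5% DMSO. Cells: HepaRG, 48 h exposure, eight-point series topping at 100 uM. Quantitation: qRT-PCR normalized to ACTB, GAPDH, POLR2A.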

CYP2C8 (gene 1558) = assay: LTEA_HepaRG_CYP2C8: Life Technologies and Expression Analysis (LTEA) Assay for CYP2C8 using HepaRG (AID 2283483)
Summary of the method: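 Differentiated HepaRG cells in serum-free induction medium exposed 48 h in duplicate to 8 half-log concentrations from 100 uM in 0.5% DMSO. CYP2C8 mRNA by qRT-PCR normalized to ACTB, GAPDH, POLR2A; bidirectional fit versus DMSO.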

CYP2C9 (gene 1559) = assay: LTEA_HepaRG_CYP2C9: Life Technologies and Expression Analysis (LTEA) Assay for CYP2C9 using HepaRG (AID 2283484)
Summary of the method: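 Differentiated human HepaRG cells in serum-free induction medium were exposed 48 h to chemicals in 8-point half-log series from 100 uM (0.5% DMSO), in duplicate. CYP2C9 mRNA was measured by qRT-PCR, normalized to ACTB/GAPDH/POLR2A, with bidirectional fitting versus DMSO.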

CYP2E1 (gene 1571) = assay: LTEA_HepaRG_CYP2E1: Life Technologies and Expression Analysis (LTEA) Assay for CYP2E1 using HepaRG (AID 2283485)
Summary of the method: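 HepaRG cells, plated 48 h, then exposed 48 h in serum-free induction medium to eight half-log concentrations from 100 uM in 0.5% DMSO, duplicate. CYP2E1 mRNA by qRT-PCR, normalized to ACTB/GAPDH/POLR2A; bidirectional fit versus DMSO.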

CYP4A11 (gene 1579) = assay: LTEA_HepaRG_CYP4A11: Life Technologies and Expression Analysis (LTEA) Assay for CYP4A11 using HepaRG (AID 2283486)
Summary of the method: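 Human hepatic HepaRG cultures receive duplicate 48 h exposures across a concentration-response series topping at 100 uM. Expression changes in CYP4A11 are measured by qRT-PCR relative to DMSO controls.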

[11] = read-out: Cytochrome P450 (CYP2B6), CYP2B6 (gene 1555); assay: LTEA_HepaRG_CYP2B6: Life Technologies and Expression Analysis (LTEA) Assay for Cytochrome P450 (CYP2B6) using HepaRG (AID 2283481)
Summary of the method: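 Human HepaRG, 48 h dosing, 0.5% DMSO vehicle, top dose 100 uM. CYP2B6 transcript by qRT-PCR, housekeeping-normalized, bidirectional curve fit.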

[12] = read-out: Cytochrome P450 (CYP24A1), CYP24A1 (gene 1591); assay: LTEA_HepaRG_CYP24A1: Life Technologies and Expression Analysis (LTEA) Assay for Cytochrome P450 (CYP24A1) using HepaRG (AID 2283478)
Summary of the method: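 Gene expression of CYP24A1 by TaqMan qRT-PCR in HepaRG after 48 h treatment, highest concentration 100 uM; activity fitted in both directions relative to DMSO vehicle.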

[13] = read-out: Bcl-2 (BID) gene, BID (gene 637); assay: LTEA_HepaRG_BID: Life Technologies and Expression Analysis (LTEA) Assay for Bcl-2 (BID) gene using HepaRG (AID 2283476)
Summary of the method: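 Gene expression by qRT-PCR in HepaRG cells after 48 h exposure, duplicate wells, eight half-log concentrations topping at 100 uM in 0.5% DMSO. Normalized to ACTB, GAPDH, POLR2A; bidirectional fitting relative to DMSO.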

Measured: AC50

Sequence of Cytochrome P450 2C19 (Homo sapiens) (P33261 whole entry, looked up): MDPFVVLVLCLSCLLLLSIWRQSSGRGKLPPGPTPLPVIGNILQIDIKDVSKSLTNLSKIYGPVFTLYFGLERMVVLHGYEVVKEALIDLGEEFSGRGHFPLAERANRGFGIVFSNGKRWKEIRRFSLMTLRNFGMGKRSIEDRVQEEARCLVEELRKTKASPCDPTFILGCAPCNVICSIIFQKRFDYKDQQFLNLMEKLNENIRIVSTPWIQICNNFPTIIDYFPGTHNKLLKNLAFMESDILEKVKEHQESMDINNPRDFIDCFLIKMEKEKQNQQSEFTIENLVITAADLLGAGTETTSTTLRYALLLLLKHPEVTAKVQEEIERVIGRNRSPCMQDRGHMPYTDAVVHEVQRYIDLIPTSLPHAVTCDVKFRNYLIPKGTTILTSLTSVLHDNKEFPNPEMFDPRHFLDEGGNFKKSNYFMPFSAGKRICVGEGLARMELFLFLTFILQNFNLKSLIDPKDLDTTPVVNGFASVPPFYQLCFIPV
Sequence of Caspase-3 (Homo sapiens) (P42574 whole entry, looked up): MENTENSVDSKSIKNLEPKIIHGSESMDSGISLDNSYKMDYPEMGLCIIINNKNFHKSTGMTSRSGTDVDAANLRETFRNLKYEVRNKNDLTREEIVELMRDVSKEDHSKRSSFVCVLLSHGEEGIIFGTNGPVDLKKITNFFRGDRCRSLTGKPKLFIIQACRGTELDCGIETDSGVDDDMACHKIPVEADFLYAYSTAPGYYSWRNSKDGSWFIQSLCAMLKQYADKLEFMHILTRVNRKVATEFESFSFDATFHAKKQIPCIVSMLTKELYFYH
Sequence of Apoptosis regulator Bcl-2 (Homo sapiens) (P10415 whole entry, looked up): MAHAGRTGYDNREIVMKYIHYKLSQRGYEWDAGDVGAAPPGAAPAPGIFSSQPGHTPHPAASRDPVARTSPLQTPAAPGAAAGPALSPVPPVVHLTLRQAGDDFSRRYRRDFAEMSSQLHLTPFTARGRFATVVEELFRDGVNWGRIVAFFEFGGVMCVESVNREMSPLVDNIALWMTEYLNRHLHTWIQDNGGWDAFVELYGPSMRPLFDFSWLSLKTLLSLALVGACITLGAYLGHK

COC(=O)c1ccc(O)cc1
not listed: [11] | [12] | [13]
inactive: all other assays above

CCCc1cc(=O)[nH]c(=S)[nH]1
active: [8] 23.7 µM
not listed: [12] | [13]
inactive: all other assays above

CC(CO)OC(C)CO (stereo not given) (tested in a mixture with another compound)
not listed: [11] | [12] | [13]
inactive: all other assays above

C[C@]12C=CC(=O)C=C1CC[C@@H]1[C@@H]2C(=O)C[C@@]2(C)[C@H]1CC[C@]2(O)C(=O)CO
inactive: [1] | [2] | [3] | [4] | [5] | BCL2L11 (gene 10018) | [6] | [7] | Caspase-3 (Homo sapiens) | [9]

Nc1ccccc1N
inactive: [2] | [7] | Caspase-3 (Homo sapiens) | [12] | [9]
active: [1] 62.3 µM | [3] 40.6 µM | [4] 85.7 µM | [5] 72 µM | BCL2L11 (gene 10018) 50 µM | [6] 58.2 µM | [8] 2.19 µM | [11] 69 µM | [10] 71.8 µM | CYP2C8 (gene 1558) 78.3 µM | CYP2C9 (gene 1559) 71 µM | CYP2E1 (gene 1571) 73.1 µM | CYP4A11 (gene 1579) 66.5 µM

FC(F)(F)C(F)(F)C(F)(F)C(F)(F)C(F)(F)C(F)(F)CCI
not listed: [12]
inactive: all other assays above

Cc1ccc2ncccc2c1
active: [11] 13.2 µM
not listed: [12]
inactive: all other assays above

O=C(OCCCCCOC(=O)c1ccccc1)c1ccccc1
active: [2] 1.95 µM | [3] 1.78 µM | [4] 1.57 µM | [5] 0.77 µM | BCL2L11 (gene 10018) 2.45 µM | [6] 3.02 µM | [7] 1.67 µM | [13] 2.7 µM | Caspase-3 (Homo sapiens) 627 nM | [8] 1.58 µM | [9] 942 nM | [10] 2.44 µM | CYP2C8 (gene 1558) 0.726 µM | CYP4A11 (gene 1579) 1.94 µM
inactive: [1] | CYP2C9 (gene 1559) | CYP2E1 (gene 1571)
